Bioassay records deposited in PubChem by several laboratories.
Compounds with a hit are over-represented: about 3.1% of the library has one in this group of screens.
BoNT-F LC inh: inhibitors of Botulinum neurotoxin F light chain protease | Multiplex microsphere protease cleavage assay, flow cytometry | actives 0.22% (n = 360,000) | inhibition, % at 10 µM; in the data active = inhibition above about 35%, passing the limit was not always enough; inconclusive = no clear call, values can overlap the other calls; note: plate controls were buffer without enzyme for full effect and enzyme alone for no effect
BoNT-A LC inh2: blocks Botulinum neurotoxin A light chain protease; multiplex microsphere protease substrate cleavage, flow cytometry; inhibition, % at 10 µM; actives 0.17% (n = 360,000); note: plate controls were buffer without enzyme for full effect and enzyme alone for no effect
Anthrax LF inh2: anthrax lethal factor protease inhibition; multiplex microsphere protease cleavage assay, LF; P15917; inhibition, % at 10 µM; actives 0.12% (n = 360,000); note: plate controls were buffer without enzyme for full effect and enzyme alone for no effect
Target sequence (P15917 whole entry, looked up): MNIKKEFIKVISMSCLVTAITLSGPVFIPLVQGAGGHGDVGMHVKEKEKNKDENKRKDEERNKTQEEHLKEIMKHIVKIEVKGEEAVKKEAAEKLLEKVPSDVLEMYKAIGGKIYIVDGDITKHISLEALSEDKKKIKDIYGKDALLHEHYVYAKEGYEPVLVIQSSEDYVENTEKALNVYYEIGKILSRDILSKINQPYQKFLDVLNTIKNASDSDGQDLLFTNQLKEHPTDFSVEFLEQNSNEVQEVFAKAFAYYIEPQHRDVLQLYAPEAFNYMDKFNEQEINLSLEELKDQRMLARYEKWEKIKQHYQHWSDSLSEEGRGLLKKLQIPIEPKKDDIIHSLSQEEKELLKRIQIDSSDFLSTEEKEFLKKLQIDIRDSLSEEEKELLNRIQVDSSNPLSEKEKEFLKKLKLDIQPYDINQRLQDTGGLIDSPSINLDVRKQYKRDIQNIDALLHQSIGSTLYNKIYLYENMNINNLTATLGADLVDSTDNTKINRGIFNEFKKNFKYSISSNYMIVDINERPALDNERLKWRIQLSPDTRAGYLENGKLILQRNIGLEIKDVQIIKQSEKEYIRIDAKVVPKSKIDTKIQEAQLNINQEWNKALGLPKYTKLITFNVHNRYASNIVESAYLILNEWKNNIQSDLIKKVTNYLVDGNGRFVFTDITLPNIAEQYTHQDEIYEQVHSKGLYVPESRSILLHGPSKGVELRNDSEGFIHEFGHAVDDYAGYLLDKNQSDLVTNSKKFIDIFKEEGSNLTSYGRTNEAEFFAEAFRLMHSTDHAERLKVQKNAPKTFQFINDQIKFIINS
SSB-PriA inh: blocks PriA binding to SSB C-terminal tail; AlphaScreen SSBct-PriA binding, biotinylated peptide; actives 0.6% (n = 430,000); inhibition, % at 33 µM; in the data active = inhibition mostly above about 37%, no sharp cut-off; inactive = mostly below about 20%;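 note: plate controls were negative control peptide for no effect and reference peptide for full effect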
Autofluor counter: counter-screen for toxin protease inhibitors: compound fluorescence | compound autofluorescence counterscreen, microsphere flow cytometry; active compounds read high | fluorescence intensity (no concentration beside the values) | actives 3.1% (n = 360,000) | AID 624483; in the data active = fluorescence intensity above about 16000; inconclusive = no clear call, values can overlap the other calls
* marks the source's active call; other numbers are inactive results. Cut-off read from the data, not from the text of the source, unless noted: active = inhibition above about 30%; inconclusive = no clear call, values can overlap the other calls; inactive = below that.

`CCOC(=O)c1ccc(NC(=O)CN2C(=O)CSC2=O)cc1` gave BoNT-F LC inh 1, BoNT-A LC inh2 1, Anthrax LF inh2 1, SSB-PriA inh 11 and Autofluor counter 22745*.
For O=C(Nc1nc(C2CC2)cs1)C1CCCN1c1nc2ccccc2o1 (stereo unspecified) the results were SSB-PriA inh -8.
CO/N=C/NC(=O)c1cn(-c2ccc(F)cc2)c(=O)c2ccccc12 was read as BoNT-F LC inh -2, BoNT-A LC inh2 -1, Anthrax LF inh2 -4, SSB-PriA inh inactive and Autofluor counter 16209*.
Screening COc1ccc(C(=O)NN=C(CCC(=O)O)c2ccc(C(C)(C)C)cc2)cc1OC returned SSB-PriA inh -5.
COc1ccc(C2=Nn3c(nnc3-c3ccccn3)SC2)cc1OC was read as BoNT-F LC inh -1, BoNT-A LC inh2 inconclusive, Anthrax LF inh2 -1, SSB-PriA inh 83* and Autofluor counter 22882*.
For COc1cccc(OCCCN2CCN(S(=O)(=O)c3ccc(NC(C)=O)cc3)CC2)c1 the results were BoNT-F LC inh -2, BoNT-A LC inh2 inconclusive, Anthrax LF inh2 -3, SSB-PriA inh 4 and Autofluor counter 20823*.
COc1ccc(Cn2c(=O)oc3ccc(C)cc32)cc1OC was read as BoNT-F LC inh 2, BoNT-A LC inh2 0, Anthrax LF inh2 -1, SSB-PriA inh -9 and Autofluor counter 22068*.
Cn1cccc1Cc1nnc(SCC(=O)NCc2ccco2)n1-c1ccc(F)cc1 was read as BoNT-F LC inh 4, BoNT-A LC inh2 inconclusive, Anthrax LF inh2 -6, SSB-PriA inh 13 and Autofluor counter 22151*.
Screening CC(C)(Oc1ccc(Cl)cc1)C(=O)NCCNc1cc(-n2cccc2)ncn1 returned SSB-PriA inh 1.
`FC(F)(F)c1ccc(CSc2nccn2-c2ccccc2)cc1` gave BoNT-F LC inh -1, BoNT-A LC inh2 1, Anthrax LF inh2 1, SSB-PriA inh 48* and Autofluor counter 3527.
For O=C(NC1CCCCC1)C(c1ccc(F)cc1)N(Cc1ccco1)C(=O)Cn1nnc2ccccc21 (stereo unspecified) the results were BoNT-F LC inh 4, BoNT-A LC inh2 2, Anthrax LF inh2 0, SSB-PriA inh -26 and Autofluor counter 18842*.
CCOCCCNC(=O)c1c(N)n(CC(C)C)c2nc3ccccc3nc12 was read as SSB-PriA inh -71.
Cc1ccc(S(=O)(=O)N2CCC(C(=O)N3CCC[C@H]3C(=O)NCc3ccccc3)CC2)cc1 was read as BoNT-F LC inh -6, BoNT-A LC inh2 -5, Anthrax LF inh2 0, SSB-PriA inh -12 and Autofluor counter 21009*.
Screening COc1ccc2sc(N(CCN3CCOCC3)C(=O)c3ccno3)nc2c1 returned SSB-PriA inh -8.
Screening Nn1c(SCC(=O)Nc2ccc3c(c2)OCCO3)nnc1-c1ccccn1 returned BoNT-F LC inh -12, BoNT-A LC inh2 -2, Anthrax LF inh2 0, SSB-PriA inh -7 and Autofluor counter 2792.
`Cc1ccccc1NC(=O)CSc1nc(N)c(C#N)cc1C#N` gave BoNT-F LC inh 0, BoNT-A LC inh2 0, Anthrax LF inh2 -2, SSB-PriA inh -3 and Autofluor counter 16586*.
Screening CCOc1cccc2sc(=NC(=O)c3ccc(S(=O)(=O)N4CCOCC4)cc3)n(C)c12 returned BoNT-F LC inh 3, BoNT-A LC inh2 3, Anthrax LF inh2 0, SSB-PriA inh -13 and Autofluor counter 22851*.
CCOC(=O)C1CCCN(C(=O)c2ccco2)C1 (stereo unspecified) was read as BoNT-F LC inh -1, BoNT-A LC inh2 1, Anthrax LF inh2 3, SSB-PriA inh -13 and Autofluor counter 23110*.
`O=S(=O)(NCCN1CCN(c2ccc(Cl)cc2)CC1)c1ccc(Cl)s1` gave SSB-PriA inh 23.
Cc1ccc([N+](=O)[O-])cc1NC(=S)NC(=O)C(C)(C)C was read as BoNT-F LC inh -11, BoNT-A LC inh2 -2, Anthrax LF inh2 8, SSB-PriA inh -8 and Autofluor counter 4657.
For CCOC(=O)C1CCCN(C(=O)C(=O)c2cn(CC(=O)N3CCOCC3)c3ccccc23)C1 (stereo unspecified) the results were BoNT-F LC inh -98, BoNT-A LC inh2 -53, Anthrax LF inh2 -7, SSB-PriA inh 2 and Autofluor counter 19022*.
Screening O=C(COC(=O)c1cccnc1Nc1ccccc1F)NCCN1C(=O)CSC1=O returned BoNT-F LC inh 69*, BoNT-A LC inh2 10, Anthrax LF inh2 -1, SSB-PriA inh -2 and Autofluor counter 4198.
For Cc1ccc2nc(SCC(=O)Nc3nnc(SCC(N)=O)s3)[nH]c2c1 the results were BoNT-F LC inh -1, BoNT-A LC inh2 0, Anthrax LF inh2 -2, SSB-PriA inh -3 and Autofluor counter 20623*.
For COc1ccccc1NC(=O)CSc1nnc(-c2ccccc2)n1Cc1ccco1 the results were SSB-PriA inh 55*.
Screening CC(=O)C(=Nc1ccccc1Cl)NNc1ccc(Cl)cc1 returned BoNT-F LC inh -2, BoNT-A LC inh2 -1, Anthrax LF inh2 -3, SSB-PriA inh 50* and Autofluor counter 3864.
For Cc1cc(NC(=O)C(=O)NCCc2ccc3c(c2)CCCN3C)c2ccccc2n1 the results were SSB-PriA inh 42*.
For Cc1ccc(S(=O)(=O)NCC(=O)OCC(=O)N2CC(=O)Nc3ccccc32)cc1 the results were BoNT-F LC inh 1, BoNT-A LC inh2 0, Anthrax LF inh2 -9, SSB-PriA inh -14 and Autofluor counter 3544.
Screening Nc1ccc(-c2nc3ccccc3[nH]2)cc1 returned BoNT-F LC inh -13, BoNT-A LC inh2 -2, Anthrax LF inh2 -6, SSB-PriA inh -8 and Autofluor counter 6269.
Screening Cc1noc(C)c1CSCC(=O)OCc1nc2ccccc2c(=O)n1CC#N returned BoNT-F LC inh 6, BoNT-A LC inh2 7, Anthrax LF inh2 1, SSB-PriA inh -6 and Autofluor counter 21620*.
For Cn1ccnc1SCC1CCN(C(=O)CCSc2ccccc2)CC1 the results were SSB-PriA inh 7.
For O=C(O)c1ccccc1S(=O)CCO (stereo unspecified) the results were BoNT-F LC inh 2, BoNT-A LC inh2 0, Anthrax LF inh2 2, SSB-PriA inh -16 and Autofluor counter 22978*.
CC(C)c1ccccc1NC(=O)c1cccnc1 was read as BoNT-F LC inh 11, BoNT-A LC inh2 0, Anthrax LF inh2 4, SSB-PriA inh -22 and Autofluor counter 4389.
`CCOC(=O)C(Sc1nnc(-c2ccncc2)o1)C(C)=O` (stereo unspecified) gave BoNT-F LC inh -4, BoNT-A LC inh2 0, Anthrax LF inh2 -2, SSB-PriA inh -7 and Autofluor counter 16214*.
Screening Cc1ccc(C=c2sc3nc(-c4cccnc4)nn3c2=O)cc1 returned SSB-PriA inh 2.
`COc1ccc(-n2nnc3c(=O)n(CC(=O)Nc4ccc5c(c4)OCO5)cnc32)cc1OC` gave SSB-PriA inh -10.
`CCCCCOc1ccc(C(=O)Nc2cc(C)nn2C)cc1` gave SSB-PriA inh -6.
